Values joined by “and” are separate entries in the source; they are usually repeats but may differ in a detail not shown here. Identical values can stand only once. Records with an inconclusive call do not appear. A structure can be active in one record and inactive in another. Active and inactive are the calls of the source. Unless noted, the call rests on the fitted dose curve; in most records, active means well fitted curve in the direction sought with a large enough effect in the repeat runs; inconclusive means weak or mixed curves; inactive means no such curve, though single readings can be large; an effect the other way counts as inactive or inconclusive.

Experiment [1] deals with Luciferin 4-monooxygenase (Photinus pyralis) (UniProt P08659). Kind of experiment: qHTS assay to identify small molecule inhibitors of firefly luciferase (AID 1224835). Further: nearly all actives have a fitted effect of over 25% in size. Further: potency means the concentration at half of the fitted maximal effect. The procedure, abridged:
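Inhibition of purified Photinus luciferase is measured by luminescence. Substrate levels (D-luciferin, ATP) sit at their KM values. Each compound is tested in a concentration series.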
(In qHTS, concentration-response curves come from the screen itself.)

The nature of experiment [2]: qHTS assay to identify small molecule agonists of the constitutive androstane receptor (CAR) signaling pathway - cell viability counter screen (AID 1224836). Further: nearly all actives have a fitted effect of over 45% in size. Further: potency means the concentration at half of the fitted maximal effect. The procedure, abridged:
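Multiplexed viability check: HepG2-CYP2B6-hCAR cells, 15-point compound dosing, 0.75 uM PK11195 final, 23 h at 37 C, CellTiter-Fluor fluorescence.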

The nature of experiment [3]: qHTS assay to identify small molecule antagonists of the constitutive androstane receptor (CAR) signaling pathway - cell viability counter screen (AID 1224837). Further: nearly all actives have a fitted effect of over 45% in size. Further: potency means the concentration at half of the fitted maximal effect. The gist of the method:
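Counter screen run in HepG2-CYP2B6-hCAR cells: 4 hr settle, compound titration (15 concentrations) with 50 nM CITCO, 23 hr at 37 C/5% CO2, CellTiter-Fluor fluorescence.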

Experiment [4] deals with Nuclear receptor subfamily 1 group I member 3 (Homo sapiens) (UniProt Q14994). Kind of experiment: qHTS assay to identify small molecule antagonists of the constitutive androstane receptor (CAR) signaling pathway (AID 1224838).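 Further: HepG2 cells stably expressing hCAR with CYP2B6 luciferase reporter stimulated by CITCO; nearly all actives have a fitted effect of over 40% in size.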 Further: potency means the concentration at half of the fitted maximal effect. The gist of the method: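 Cell line: HepG2 double-stable for hCAR and CYP2B6-2.2kb reporter. Agonist: CITCO, 50 nM final. Compounds: 15 concentrations, 24 h, 37 C. Detection: ONE-Glo luminescence.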

Experiment [5] has the same target. Kind of experiment: qHTS assay to identify small molecule agonists of the constitutive androstane receptor (CAR) signaling pathway (AID 1224839). Further: nearly all actives have a fitted effect of over 15% in size. Further: potency means the concentration at half of the fitted maximal effect.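 On activation: HepG2 cells stably carrying human CAR and a CYP2B6 luciferase reporter.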 The procedure, abridged: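 Using human hepatoma HepG2 cells engineered with hCAR and a CYP2B6-2.2kb reporter, 15-concentration compound series were incubated 24 h alongside PK11195 at 0.75 uM final, with luminescence quantified afterwards.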

Experiment [6] is described as follows: qHTS assay to identify small molecule antagonists of the estrogen related receptor signaling pathway with the pleiotropic PPARgamma coactivator (PGC) from Tox21 10K library (AID 1224841; call rule not given here; further: actives are mostly falling curves and most rising ones were filed inactive; nearly all actives have a fitted effect of over 50% in size). The gist of the method: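 qHTS antagonist format: PGC/ERR cells, 2k/well, compound in DMSO by pin transfer after 6 h attachment, 18 h treatment at 37 C, One-Glo luminescence read at 30 min.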

Experiment [7] can be described thus: qHTS assay to identify small molecule agonists of the hypoxia (HIF-1) signaling pathway (AID 1224846; active means well fitted activation curve with a large enough effect in the signal ratio in the repeat runs, not every such curve was filed as active; the % refers to the signal ratio). The gist of the method:
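A low-serum medium (0.5% dialyzed FBS) holding 2,000 HRE-bla ME-180 cells per well is preincubated for 5 hrs, dosed with compounds by pintool, and kept a further 17 hrs at 37C, 5% CO2 before CCF4-AM FRET detection of beta-lactamase.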

A short description of experiment [8]: qHTS assay to identify small molecule agonists of H2AX - cell viability counter screen (AID 1224847; calls by dose curve; further: nearly all actives have a fitted effect of over 30% in size; further: potency means the concentration at half of the fitted maximal effect). The gist of the method: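 After overnight plating of 1000 CHO-K1 cells per well, a 15-concentration compound series was applied for 3 hr at 37C. Luminescence from CellTiter-Glo, read following 30 min at room temperature, reflected cell viability.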
A short description of experiment [9]: qHTS assay to identify small molecule antagonists of the estrogen related receptor (ERR) signaling pathway from Tox21 library (AID 1224848). Further: nearly all actives have a fitted effect of over 50% in size. Further: potency means the concentration at half of the fitted maximal effect. The gist of the method:
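Reading was by luminescence 30 min after ONE-Glo addition. Before that, ERR cells at 2,000 per well had rested 6 h at 37 C/5% CO2 and then received pin-tooled compounds in DMSO for 18 h at 37 C.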

The nature of experiment [10]: qHTS assay to identify small molecule agonists of the estrogen related receptor (ERR) signaling pathway from Tox21 library (AID 1224849; calls by dose curve; further: nearly all actives have a fitted effect of over 15% in size). The conditions noted are these: ERR reporter cell line, ONE-Glo luciferase, 18 h; at 92.4 µM (top of the series) unless noted. The procedure, abridged: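 Screening used an NTP-provided ERR luciferase cell line. Compounds in DMSO were added 6 h after seeding and left 18 h at 37 C before a 30 min ONE-Glo step and luminescence reading.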

The nature of experiment [11]: qHTS RealTime-Glo MT Cell Viability Assay in HepG2 cells - 24 hour (AID 1224867). Further: nearly all actives have a fitted effect of over 50% in size. Further: potency means the concentration at half of the fitted maximal effect. The gist of the method:
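qHTS, HepG2, 600 cells/well, RealTime-Glo (NanoLuc + prosubstrate) added with cells; 5 h preincubation; DMSO compound addition; 37 C; luminescence at 0/8/16/24/32/40 h.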

A short description of experiment [12]: qHTS RealTime-Glo MT Cell Viability Assay in HEK293 cells - 32 hour (AID 1224868). Further: nearly all actives have a fitted effect of over 50% in size. Further: potency means the concentration at half of the fitted maximal effect. The gist of the method:
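Assay medium contained NanoLuc luciferase plus cell-permeant prosubstrate, added with HEK293 cells at 600 cells/well. After 5 h at 37 C/5% CO2 compounds were added; plates stayed at 37 C for 40 h with serial luminescence reads.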

Experiment [13] in a line: A CellTox Green Cytotoxicity Assay to monitor cytotoxicity in HEK293 cells - 0 hour (AID 1224869). Further: nearly all actives have a fitted effect of over 50% in size. Further: potency means the concentration at half of the fitted maximal effect. The gist of the method:
(§1)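 Fluorescence intensity, read at 0, 8, 16, 24, 32 and 40 h of compound treatment, reflected dye binding to DNA of dead HEK293 cells; compounds (23 nL, DMSO) were added 5 h after plating cells with reagent.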

The nature of experiment [14]: A CellTox Green Cytotoxicity Assay to monitor cytotoxicity in HEK293 cells - 40 hour (AID 1224871). Further: nearly all actives have a fitted effect of over 45% in size. Further: potency means the concentration at half of the fitted maximal effect. The gist of the method:
as §1

The nature of experiment [15]: qHTS assay to identify small molecule antagonists of the estrogen related receptor signaling pathway with the pleiotropic PPARgamma coactivator (PGC) from Tox21 10K library - cell viability counter screen (AID 1224840; active means well fitted cell-killing curve with a large enough effect in the repeat runs, not every such curve was filed as active; further: nearly all actives have a fitted effect of over 40% in size; further: potency means the concentration at half of the fitted maximal effect). The procedure, abridged: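 Following seeding of 2,000 PGC/ERR cells/well and 6 hours' incubation, test compounds were delivered in DMSO. The plates then sat 17.5 hours at 37 C before a fluorogenic live-cell protease reagent (CellTiter-Fluor) was read after 30 min.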

Experiment [16] is described as follows: qHTS assay to identify small molecule agonists of the hypoxia (HIF-1) signaling pathway - cell viability counter screen (AID 1224844; calls by dose curve; further: nearly all actives have a fitted effect of over 50% in size; further: potency means the concentration at half of the fitted maximal effect). The procedure, abridged: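 Cells (HRE-bla ME-180, 2,000 per well) sat 5 hrs at 37C, got compound for 17 hrs, were read for CCF4-AM FRET, and were finally lysed with CellTiter-Glo for a 30 min room-temperature luminescence read.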

Experiment [17] in a line: qHTS RealTime-Glo MT Cell Viability Assay in HepG2 cells - 40 hour (AID 1224870). Further: nearly all actives have a fitted effect of over 50% in size. Further: potency means the concentration at half of the fitted maximal effect. The procedure, abridged:
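Real-time viability: cells seeded at 600 per well together with NanoLuc and cell-permeant prosubstrate, compounds added after 5 h incubation. Luminescence tracked at 0, 8, 16, 24, 32 and 40 h of exposure.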

Experiment [18] has as its target Thyrotropin receptor (Homo sapiens) (UniProt P16473). Nature of the experiment: qHTS assay to identify small molecule agonists of the thyroid stimulating hormone receptor (TSHR) signaling pathway (AID 1224843; calls by dose curve; further: nearly all actives have a fitted effect of over 45% in size; further: potency means the concentration at half of the fitted maximal effect). The procedure, abridged: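 HEK293 cells stably bearing the thyrotropin receptor were plated at 800 cells/well and challenged with compound (30 min, RT). Accumulated cAMP was quantified via cAMP-d2 competing for cryptate-tagged antibody.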

Experiment [19] in a line: qHTS assay to identify small molecule agonists of H2AX (AID 1224845; active means well fitted activation curve with a large enough effect in the signal ratio in the repeat runs, not every such curve was filed as active; the % refers to the signal ratio). The procedure, abridged:
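Phospho-H2AX Ser139 measured by HTRF (ex 320 nm; em 665 and 620 nm) after 24 hr antibody incubation. Compounds, 15 concentrations, 0.76% DMSO, were applied to CHO-K1 cells for 3hr at 37C before lysis.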

Experiment [20] can be described thus: qHTS assay to identify small molecule agonists of the estrogen related receptor signaling pathway with the pleiotropic PPARgamma coactivator (PGC) from Tox21 10K library (AID 1224842). Further: nearly all actives have a fitted effect of over 15% in size. Further: potency means the concentration at half of the fitted maximal effect. The gist of the method: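 Luminescence from One-Glo (30 min, room temperature) measured after PGC/ERR cells had 18 h at 37 C with pinned compound (23 nL in DMSO). Cells had been seeded at 2,000 per well and pre-incubated 6 h.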
On the % scale 0 is the no-effect control and ±100 the full control effect.

Sequence of Luciferin 4-monooxygenase (Photinus pyralis) (P08659 whole entry, looked up): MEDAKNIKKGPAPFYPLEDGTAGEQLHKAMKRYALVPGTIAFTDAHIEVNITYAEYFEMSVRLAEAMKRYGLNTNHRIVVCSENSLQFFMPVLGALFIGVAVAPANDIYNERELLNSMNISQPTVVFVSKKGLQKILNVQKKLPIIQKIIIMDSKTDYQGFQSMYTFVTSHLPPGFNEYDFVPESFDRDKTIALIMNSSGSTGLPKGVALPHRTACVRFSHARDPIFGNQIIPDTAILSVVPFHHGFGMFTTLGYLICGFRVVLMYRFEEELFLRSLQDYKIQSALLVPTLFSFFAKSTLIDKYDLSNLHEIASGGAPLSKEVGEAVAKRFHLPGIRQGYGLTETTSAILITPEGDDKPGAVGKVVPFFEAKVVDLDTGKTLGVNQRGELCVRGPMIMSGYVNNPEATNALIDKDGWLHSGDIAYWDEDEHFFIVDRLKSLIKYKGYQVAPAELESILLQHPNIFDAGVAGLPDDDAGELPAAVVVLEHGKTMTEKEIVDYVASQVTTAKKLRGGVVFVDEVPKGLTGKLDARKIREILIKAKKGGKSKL
Sequence of Nuclear receptor subfamily 1 group I member 3 (Homo sapiens) (Q14994 whole entry, looked up): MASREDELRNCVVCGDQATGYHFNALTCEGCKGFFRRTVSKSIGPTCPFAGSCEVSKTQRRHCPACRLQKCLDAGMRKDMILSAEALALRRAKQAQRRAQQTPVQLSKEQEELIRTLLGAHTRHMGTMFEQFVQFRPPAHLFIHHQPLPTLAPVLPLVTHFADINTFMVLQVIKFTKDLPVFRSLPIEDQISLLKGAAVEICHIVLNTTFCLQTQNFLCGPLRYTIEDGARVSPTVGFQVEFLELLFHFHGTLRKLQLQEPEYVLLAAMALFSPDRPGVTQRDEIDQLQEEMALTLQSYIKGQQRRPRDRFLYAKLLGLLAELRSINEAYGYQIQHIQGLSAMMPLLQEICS
Sequence of Thyrotropin receptor (Homo sapiens) (P16473 whole entry, looked up): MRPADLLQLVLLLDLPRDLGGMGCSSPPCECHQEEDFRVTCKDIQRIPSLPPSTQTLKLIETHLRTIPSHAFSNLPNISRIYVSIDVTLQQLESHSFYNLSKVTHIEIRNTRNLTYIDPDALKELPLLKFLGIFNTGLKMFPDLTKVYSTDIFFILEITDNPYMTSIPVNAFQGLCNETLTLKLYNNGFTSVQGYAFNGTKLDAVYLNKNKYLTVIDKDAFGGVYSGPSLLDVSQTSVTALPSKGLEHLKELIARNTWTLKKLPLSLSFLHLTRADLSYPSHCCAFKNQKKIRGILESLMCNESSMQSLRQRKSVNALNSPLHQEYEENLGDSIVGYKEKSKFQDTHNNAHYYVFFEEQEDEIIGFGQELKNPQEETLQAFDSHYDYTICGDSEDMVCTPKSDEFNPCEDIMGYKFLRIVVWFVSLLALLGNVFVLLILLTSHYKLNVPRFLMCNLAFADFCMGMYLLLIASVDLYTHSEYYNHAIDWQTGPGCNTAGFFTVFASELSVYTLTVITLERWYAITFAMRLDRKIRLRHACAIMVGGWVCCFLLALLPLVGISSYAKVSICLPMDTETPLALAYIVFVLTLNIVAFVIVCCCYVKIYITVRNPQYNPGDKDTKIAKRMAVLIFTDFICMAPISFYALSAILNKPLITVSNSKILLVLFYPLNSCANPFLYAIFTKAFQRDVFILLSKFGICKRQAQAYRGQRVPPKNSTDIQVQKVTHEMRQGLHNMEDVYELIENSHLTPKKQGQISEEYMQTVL

In the case of `O=C1NCCN1CCN1CCC(c2cn(-c3ccc(F)cc3)c3ccc(Cl)cc23)CC1`, the Potency result in experiment [1], in [5], in experiment [6] and in [13] was “inactive” in each case. In addition, the Potency in experiment [2] was 11.9 µM (active); in [3] it was 11.9 µM (active); in [4], 11.9 µM (active); in experiment [8], 49.2 µM (active); in [9] it was 13.3 µM (active); in [11] it was 23.9 µM (active). Moreover, the Potency in experiment [12] was 21.3 µM (active); in experiment [14] it was 23.9 µM (active). Also, the molecule was classed as inactive in [7]. Also, the activity change, positive = activation in experiment [10] is -56.2% [at 42.5 µM] (inactive).
With `NC(=O)C(=O)N/N=C/c1ccc([N+](=O)[O-])o1`, the Potency entry in [1], in experiment [2], in experiment [3], in experiment [4], in [5] and in [15] was “inactive” each time. The Potency entry in [16], in experiment [11], in [12] and in experiment [17] was “inactive” throughout. In experiment [7], the result was inactive.
With `CCN=C1C=CC(=C(c2ccc(N(CC)CC)cc2)c2ccc(N(CC)CC)cc2)c2ccccc21`, the Potency is 28.1 µM (active) in experiment [1]; 6.08 µM (active) in experiment [2]; 6.08 µM (active) in experiment [3]; 6.08 µM (active) in experiment [4]; 9.63 µM (active) in experiment [15]; 21.7 µM (active) in experiment [16]. Further, the Potency in [8] was 35.5 µM (active); in [11], 17.3 µM (active); in experiment [12], 6.88 µM (active); in experiment [17] it was 19.4 µM (active); in [14], 12.2 µM (active). Besides, in experiment [5], the Potency result was “inactive”.
For the molecule `COc1ccccc1C=O`, the Potency entry in experiment [1], in [2], in experiment [3], in [4], in experiment [5] and in experiment [18] was “inactive” in each case. Further, the Potency result in experiment [16], in experiment [19], in [8], in experiment [11], in experiment [12] and in experiment [13] was “inactive” in each case. Also, in experiment [14], the Potency result is “inactive”. Besides, the result in experiment [7] was inactive.
Regarding `N#CSCSc1nc2ccccc2s1`, the Potency in experiment [1] is 35.6 µM (active); in experiment [2], 61.1 µM (active); in [3], 27.3 µM (active); in [4] it was 30.6 µM (active); in experiment [15], 61.1 µM (active); in [16] it was 6.92 µM (active). The Potency in experiment [11] was 38.9 µM (active); in [12] it was 19.5 µM (active); in experiment [14], 11 µM (active). Also, the Potency entry in [5] and in experiment [13] was “inactive” each time.
As to `CC1=C(/C=C/C(C)=C/C=C/C(C)=C\C=O)C(C)(C)CCC1`, the Potency result in experiment [1], in experiment [2], in experiment [3], in experiment [4], in experiment [16] and in [11] was “inactive” each time. The Potency entry in [13] and in experiment [17] was “inactive” each time. In addition, the Potency in experiment [5] is 23 µM (active); in [18] it was 10.3 µM (active); in [8], 107 µM (active); in experiment [12], 46.4 µM (active). For the same molecule, the call in [7] was inactive.
For `c1ccc(Nc2cccc3ccccc23)cc1`, the Potency was 40.5 µM (active) and 35.6 µM (active) in experiment [1]; 61.9 µM (active) and 61.1 µM (active) in experiment [5]; 15.6 µM (active) and inactive in experiment [20]; 115 µM (active) and 113 µM (active) in experiment [8]. The Potency result in experiment [2], in experiment [3], in experiment [4], in experiment [6], in experiment [16] and in experiment [9] was “inactive” in each case. In addition, the Potency result in [11], in experiment [12], in [13], in experiment [17] and in [14] was “inactive” each time. Besides, the activity change, positive = activation in experiment [10] was -11.6% (active).
On to `COC(=O)[C@]1(C)CCC[C@@]2(C)[C@H]1CC=C1C=C(C(C)C)CC[C@@H]12`, for which the Potency result in [1], in [2], in experiment [3], in [4], in [5] and in experiment [6] was “inactive” throughout. Besides, the Potency result in experiment [18], in experiment [11], in [12] and in experiment [17] was “inactive” in each case. The activity change, positive = activation in experiment [10] is -22.1% (inactive). For the same molecule, the Potency in experiment [13] was 24.5 µM (active); in experiment [14], 38.9 µM (active).

The values are drawn from PubChem BioAssay (Tox21).
